Source: PubChem
Shown are actives, neighbours in structure and some others; about 6.7% of the full set was active somewhere.
Anthrax LF inh2: inhibitors of Bacillus anthracis lethal factor protease; P15917; multiplex microsphere protease cleavage assay, LF; inhibition, % at 10 µM; actives 0.12% (n = 360,000); also: plate controls were buffer without enzyme for full effect and enzyme alone for no effect
Target sequence (P15917 whole entry, looked up): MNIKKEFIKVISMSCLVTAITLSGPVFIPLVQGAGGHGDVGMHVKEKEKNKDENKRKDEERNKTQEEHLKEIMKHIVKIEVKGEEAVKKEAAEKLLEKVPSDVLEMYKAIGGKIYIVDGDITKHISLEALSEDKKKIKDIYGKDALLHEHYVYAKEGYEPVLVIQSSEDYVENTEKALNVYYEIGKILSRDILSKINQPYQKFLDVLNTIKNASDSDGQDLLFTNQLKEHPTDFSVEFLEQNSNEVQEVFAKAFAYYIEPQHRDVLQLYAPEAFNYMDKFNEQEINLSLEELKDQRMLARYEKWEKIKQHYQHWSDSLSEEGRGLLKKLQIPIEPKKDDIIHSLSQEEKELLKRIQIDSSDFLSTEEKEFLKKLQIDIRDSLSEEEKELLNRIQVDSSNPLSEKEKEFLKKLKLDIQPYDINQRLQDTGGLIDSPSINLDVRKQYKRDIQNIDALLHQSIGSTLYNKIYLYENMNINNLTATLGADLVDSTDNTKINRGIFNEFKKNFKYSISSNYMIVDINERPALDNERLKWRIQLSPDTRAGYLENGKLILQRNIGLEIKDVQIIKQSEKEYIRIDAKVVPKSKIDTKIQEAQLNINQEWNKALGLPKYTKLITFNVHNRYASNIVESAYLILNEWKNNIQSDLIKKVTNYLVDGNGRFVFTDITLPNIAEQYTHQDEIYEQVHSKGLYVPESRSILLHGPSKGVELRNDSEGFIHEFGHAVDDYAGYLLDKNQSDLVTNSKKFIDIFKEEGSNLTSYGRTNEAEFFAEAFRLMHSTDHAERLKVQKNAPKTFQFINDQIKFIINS
BoNT-F LC inh: BoNT F light chain protease inhibition; inhibition, % at 10 µM; actives 0.22% (n = 360,000); Multiplex microsphere protease cleavage assay, flow cytometry; in the data active = inhibition above about 35%, passing the limit was not always enough; inconclusive = no clear call, values can overlap the other calls; also: plate controls were buffer without enzyme for full effect and enzyme alone for no effect
Bead autofluor: flagged as autofluorescent in microsphere protease counterscreen; compound autofluorescence counterscreen, microsphere flow cytometry; stronger effect = higher value; fluorescence intensity (concentration not given with the values); actives 3.1% (n = 360,000); AID 624483; in the data active = fluorescence intensity above about 16000; inconclusive = no clear call, values can overlap the other calls
BoNT-A LC inh2: blocks Botulinum neurotoxin A light chain protease; multiplex microsphere protease substrate cleavage, flow cytometry; inhibition, % at 10 µM; actives 0.17% (n = 360,000); also: plate controls were buffer without enzyme for full effect and enzyme alone for no effect
GDH-TPI inh: inhibits GDH-TPI coupling enzymes, artifact for Mtb FBA screen; actives 1.2% (n = 360,000); GDH-TPI coupled enzyme counterscreen, NADH absorbance; inhibition, % at 4.8 µM; in the data active = inhibition above about 30%;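 also: 0% = DMSO wells and 100% = wells lacking the enzyme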
FBA Mtb inh: Mtb fructose-bisphosphate aldolase inhibition; purified M. tuberculosis FBA, fluorescence read-out; P9WQA3; inhibition, % at 1 µM; AID 588726; actives 2.3% (n = 360,000); in the data active = inhibition above about 27%;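 also: 0% = vehicle and 100% = reference inhibitor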
Active calls of the source: *; ? = inconclusive; / = no result given; + = active, no number; ! = not active in a repeat. Rule as the data show it, unless noted: active = inhibition above about 30%; inconclusive = no clear call, values can overlap the other calls; inactive = below that.

SMILES	Anthrax LF inh2	BoNT-F LC inh	Bead autofluor	BoNT-A LC inh2	GDH-TPI inh	FBA Mtb inh
CNc1cccc(-c2cc(OC)c(OC)c(OC)c2)n1	-8	-4	2962	0	16	17
O=C(O)CC(NNC(=O)c1ccccc1)C(=O)Nc1ccc([N+](=O)[O-])cc1 (stereo not drawn)	2	-2	4490	1	31*	6
CC1CCCN(C(=O)C(=O)c2cn(CC(=O)N3CCCCCC3)c3ccccc23)C1 (stereo not drawn)	28	13	7036	35*	8	2
CCCCCCCCCn1c2c(c(=N)c3c1CCC3)CCCC2	-2	-3	4800	-1	2	-3
COc1ccc(CNCCc2ccc(Cl)cc2)cc1OCc1ccccc1	-8	-6	4696	0	10	2
CC1=CC(C)(C)N2C(=O)C3(C(C#N)=C(N)OC4=C3C(=O)CCC4)c3c(C)c(C)cc1c32 (stereo not drawn)	-2	-6	17514*	-4	17	1
CCC(CC)=NNC(=O)c1ccccc1OCc1ccc(F)cc1	-2	-2	9292	-1	-2	0
Cc1cc(NC(=O)c2ccc(S(=O)(=O)Nc3ccccc3)cc2)no1	-5	5	6589	0	8	-6
CC(=O)Nc1ccc(/C=C(\C#N)C(N)=O)cc1	?	35*	3652	2	22	-1
C=CCC(NC(C)c1ccccc1)c1ccco1 (stereo not drawn)	1	-3	16630*	0	5	-2
Cc1cc(C(=O)N/N=C/c2c(C)nn(-c3ccccc3)c2C)n[nH]1	/	/	/	/	18	1
COC(=O)c1ccccc1NC(=O)C1CC(c2ccc(F)cc2)=NO1 (stereo not drawn)	-2	0	16511*	0	6	5
COC(=O)c1ccc2c(=O)n(CCO)c(=S)[nH]c2c1	2	4	8136	0	-2	1
COc1cc(CNc2ccc(CNc3ncn[nH]3)cc2)ccc1OCc1ccccc1	-4	-7	2523	0	-1	1
CCCCNS(=O)(=O)c1ccc(NS(=O)(=O)c2c(C)cc(C)cc2C)cc1	0	-4	16873*	?	14	-1
COc1ccc(/C=C(/NC(=O)c2ccccc2)c2nc3ccccc3[nH]2)cc1OC	-1	-2	3654	0	42*	0
N#Cc1c(-c2ccc(Cl)cc2)c2c([nH]c1=O)-c1ccccc1OC2	-5	?	4219	4	21	184*
Fc1ccc(C2c3cccn3CCN2C(=S)Nc2cccc(F)c2)cc1 (stereo not drawn)	-3	0	4667	0	-2	-3
O=C(NC12CC3CC(CC(C3)C1)C2)N1CCN(C2CCCCC2)CC1	3	-7	4450	0	-1	1
O=c1c2nnn(Cc3ccc(Cl)cc3)c2ncn1Cc1ccc(F)cc1	-1	-2	22862*	1	-1	0
COc1ccc(OCc2cccc(C(=O)O)c2)cc1	10	10	?	-1	-3	-3
CCCc1cc(Nc2cccc(OCC)c2)n2ncnc2n1	-2	-5	10725	0	25	4
CCC(=O)Oc1ccc(-c2nc(-c3cccnc3)no2)cc1	4	-4	20402*	-3	-9	0
COC(=O)CNC(=O)CNC(=O)Nc1ccccc1	2	2	19345*	?	3	-1
Cc1cccc(-n2c(C)cc(/C=N/NC(=O)c3ccc(CN4CCOCC4)cc3)c2C)c1	-3	-9	11405	-1	45*	1
SMILES	Anthrax LF inh2	BoNT-F LC inh	Bead autofluor	BoNT-A LC inh2	GDH-TPI inh	FBA Mtb inh
CN(C)/C=C/C(=O)c1ccc(F)cc1	10	10	6113	5	28	0
O=C(CSc1nnc(Cc2cccs2)n1CCc1ccccc1)N1CCCc2ccccc21	-2	1	23460*	0	-2	-6
O=C(COC(=O)c1cc(S(=O)(=O)N2CCOCC2)ccc1Cl)c1ccc[nH]1	-3	0	4029	0	1	-3
CN1/C(=C/C2CC(=O)NC2=O)C(C)(C)c2ccccc21 (stereo not drawn)	2	4	19664*	5	-5	-4
O=C(Oc1ccc(N(Cc2cccs2)C2=NS(=O)(=O)c3ccccc32)cc1)c1ccc(Cl)cc1	0	-15	4172	0	-1	2
CCNS(=O)(=O)c1ccc(Br)c(OC)c1	-2	0	20265*	-1	-4	-3
Cc1cccc(C)c1OCC(=O)NCc1nnc(SCC(=O)NC2CCCCC2)n1C	-5	-5	22773*	?	10	-1
COc1ccc(OC)c(NC(=O)C(CC(C)C)NC(=O)C2CCCCC2)c1 (stereo not drawn)	-4	-50	3693	1	-14	5
C/C(=N/NC(=O)c1ccccn1)c1ccc(O)cc1	-1	-6	4438	0	32*	0
O=C(Nc1cccc2nsnc12)c1cccs1	0	4	21640*!	2	22	20
COc1ccccc1-c1nc(SCC(=O)Nc2ccccc2F)n[nH]1	-3	-4	6190	-1	9	7
O=C1/C(=C/c2ccccc2)SC(=S)N1C1CCS(=O)(=O)C1 (stereo not drawn)	4	0	6643	0	4	0
CC(C)CC1Nc2ccc(C(=O)NCc3ccc4c(c3)OCO4)cc2NC1=O (stereo not drawn)	-5	-2	3802	4	12	5
O=S(=O)(c1cccc2cccnc12)N1CCOCC1	2	-1	23370*	0	1	-1
COc1ccccc1NC(=O)c1ccc(C(=O)Nc2ccccc2OC)nc1	7	-16	3772	2	12	1
COCCCNC(=S)N/N=C/c1ccc(O)cc1	15	?	3764	4	70*	-1
ClCc1c2ccccc2cc2ccccc12	-10	-4	5824	1	14	10
Cc1cc(NCc2ccccn2)n2c(nc3ccccc32)c1C#N	-6	-4	4409	1	0	21
C[C@H]1CN([C@@H](C)CO)C(=O)c2cc(Br)cnc2O[C@@H]1CN(C)C(=O)NC1CCCCC1	1	-3	3785	0	8	-1
CCCC(=O)Oc1ccc2c(C)cc(=O)oc2c1	0	-2	2471	0	5	+
COc1ccc2c(c1)OC[C@H]1[C@H]2N2C(=O)CN(Cc3ccc(F)cc3)C(=O)[C@@]2(C)[C@H]1c1ccccc1	-5	-3	4083	-1	2	-1
CC(C)(C)c1ccc(C(=O)N/C(=C\c2cccc([N+](=O)[O-])c2)C(=O)Nc2cccc(C(=O)O)c2)cc1	-5	6	3330	1	-2	1
CCCC(=O)Nc1c2c(nn1-c1ccc(C)cc1)CS(=O)(=O)C2	-2	-2	2973	0	2	0
COc1ccc(Cn2c(-c3ccccc3)nc3c(c(=O)c4ccccc4n3C)c2=O)cc1	2	2	2199	0	4	5
